Here are results for 19 molecules from PubChem BioAssay.

The nature of assay [1]: antimalarial activity against Dd2 strain (AID 2302;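 active = growth inhibition above 50% at the single 2 µM test dose, taken to imply half-maximal potency below 2 µM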;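 note: 0% = DMSO untreated growth and 100% = chloroquine plus artemisinin killed control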). The note with it: P. falciparum Dd2 in RBCs, LDH growth readout, 72 h; at 2 µM; active compounds read high.
Assay [2] can be described thus: human hepatoma cell viability loss – ATP luminescence, cytotoxicity control for P. falciparum antimalarial project, primary screen (AID 2303;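 active = inhibition above 50%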;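 note: 0% = DMSO wells and 100% = digitonin-killed cells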). Conditions: HepG2 viability, 24-48 h, at 10 µM, active compounds read high.
For assay [3], the target named is L-lactate dehydrogenase (Plasmodium falciparum (isolate CDC / Honduras)) (UniProt Q27743). Put plainly: PfLDH activity inhibition – cell lysate, 3D7 strain, counter-screen for P. falciparum growth inhibition project (AID 2304).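 Note: 0% = vehicle and 100% = reference inhibitor.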 The note with it: P. falciparum 3D7 crude extract, LDH APAD/NBT absorbance; at 2 µM; active compounds read high.
Assay [4] can be described thus: inhibition of 3D7 malaria parasite growth – strain 3D7 (AID 2306).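 Note: 0% = DMSO wells and 100% = chloroquine plus artemisinin control wells.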 Conditions: P. falciparum 3D7 erythrocytic growth, LDH absorbance, 72 h; at 2 µM; active compounds read high.
Assay [5] addresses Calcium-dependent protein kinase 1 (Plasmodium falciparum (isolate 3D7)) (UniProt P62344). Briefly: PfCDPK1 kinase inhibitors, biochemical, TCAMS library (AID 1159585; cut-off not given, nearly all actives have IC50 up to about 0.98 µM;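 note: inhibitors leave more ATP so luminescence rises with inhibition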). Conditions: recombinant PfCDPK1, Kinase-Glo ATP depletion luminescence.
The target in assay [6] is Plasmodium falciparum protein kinase 6 (PK6, PF3D7_1337100) (UniProt Q8IDW1). Briefly: PfPK6 kinase inhibitors, biochemical, TCAMS library (AID 1159586). Conditions: recombinant PfPK6, Kinase-Glo ATP depletion luminescence. On the technique in general: Kinase-Glo reads ATP consumption through a luciferase reaction.
Assay [7] deals with Protein kinase 7 (PK7), Plasmodium falciparum 3D7 (PF3D7_0213400) (UniProt Q7YTF7). Briefly: inhibition of Plasmodium PK7 catalytic activity – biochemical, TCAMS antimalarial set, Kinase-Glo luminescence (AID 1159587). The note with it: recombinant PfPK7, Kinase-Glo ATP depletion luminescence.
In assay [8] the target is Calcium-dependent protein kinase 4 (Plasmodium falciparum (isolate 3D7)) (UniProt Q8IBS5). Put plainly: PfCDPK4 kinase inhibitors, biochemical, TCAMS library (AID 1159588; cut-off not given, nearly all actives have IC50 up to about 0.91 µM). The note with it: recombinant PfCDPK4, Kinase-Glo ATP depletion luminescence.

Values without a mark were called inactive. For some assays here: Results with a measured potency or affinity are listed apart. Calls of active or inactive are those of the source. Unless noted, the rule behind the calls is not given here.

Calcium-dependent protein kinase 1 (Plasmodium falciparum (isolate 3D7)), sequence (P62344 whole entry, looked up): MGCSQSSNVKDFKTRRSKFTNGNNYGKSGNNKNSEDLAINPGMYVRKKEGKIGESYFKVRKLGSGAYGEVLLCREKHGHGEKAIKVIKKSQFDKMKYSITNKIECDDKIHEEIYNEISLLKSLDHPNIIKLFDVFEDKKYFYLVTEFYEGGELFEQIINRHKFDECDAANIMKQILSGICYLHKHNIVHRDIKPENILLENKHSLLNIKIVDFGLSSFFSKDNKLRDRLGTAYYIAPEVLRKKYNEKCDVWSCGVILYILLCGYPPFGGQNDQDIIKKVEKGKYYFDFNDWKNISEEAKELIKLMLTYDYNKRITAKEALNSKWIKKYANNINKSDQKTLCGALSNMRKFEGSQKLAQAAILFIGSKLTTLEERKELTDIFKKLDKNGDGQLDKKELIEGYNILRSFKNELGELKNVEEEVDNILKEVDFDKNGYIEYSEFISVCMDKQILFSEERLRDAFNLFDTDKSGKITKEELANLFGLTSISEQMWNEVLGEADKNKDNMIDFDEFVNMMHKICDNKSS
Protein kinase 7 (PK7), Plasmodium falciparum 3D7 (PF3D7_0213400), sequence (Q7YTF7 1-343): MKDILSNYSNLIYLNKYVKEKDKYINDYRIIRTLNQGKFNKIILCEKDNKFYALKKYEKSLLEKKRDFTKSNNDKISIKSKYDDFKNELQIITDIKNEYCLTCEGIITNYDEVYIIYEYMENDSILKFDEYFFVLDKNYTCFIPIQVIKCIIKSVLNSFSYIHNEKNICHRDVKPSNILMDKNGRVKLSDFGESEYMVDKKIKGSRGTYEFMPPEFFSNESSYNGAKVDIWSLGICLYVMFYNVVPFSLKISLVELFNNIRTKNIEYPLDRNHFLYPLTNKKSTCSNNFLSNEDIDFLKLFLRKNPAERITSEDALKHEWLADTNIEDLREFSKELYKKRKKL
L-lactate dehydrogenase (Plasmodium falciparum (isolate CDC / Honduras)), sequence (Q27743 whole entry, looked up): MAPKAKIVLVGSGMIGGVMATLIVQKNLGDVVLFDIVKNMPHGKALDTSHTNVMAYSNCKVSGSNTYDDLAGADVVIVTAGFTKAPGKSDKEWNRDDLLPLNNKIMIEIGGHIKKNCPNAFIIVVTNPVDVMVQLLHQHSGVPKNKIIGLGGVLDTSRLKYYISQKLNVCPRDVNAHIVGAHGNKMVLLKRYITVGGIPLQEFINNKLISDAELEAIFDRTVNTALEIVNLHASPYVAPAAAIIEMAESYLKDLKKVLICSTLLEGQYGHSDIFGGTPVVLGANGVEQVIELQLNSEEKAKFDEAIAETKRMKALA
Plasmodium falciparum protein kinase 6 (PK6, PF3D7_1337100), sequence (Q8IDW1 1-305): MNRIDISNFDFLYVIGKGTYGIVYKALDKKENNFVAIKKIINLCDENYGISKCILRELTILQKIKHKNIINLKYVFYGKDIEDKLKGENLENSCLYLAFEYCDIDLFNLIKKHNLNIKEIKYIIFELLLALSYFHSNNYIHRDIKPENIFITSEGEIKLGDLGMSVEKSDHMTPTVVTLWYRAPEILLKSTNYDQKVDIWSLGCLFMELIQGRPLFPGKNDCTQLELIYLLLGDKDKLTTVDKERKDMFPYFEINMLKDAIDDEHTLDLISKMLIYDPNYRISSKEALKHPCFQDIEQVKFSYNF
Calcium-dependent protein kinase 4 (Plasmodium falciparum (isolate 3D7)), sequence (Q8IBS5 whole entry, looked up): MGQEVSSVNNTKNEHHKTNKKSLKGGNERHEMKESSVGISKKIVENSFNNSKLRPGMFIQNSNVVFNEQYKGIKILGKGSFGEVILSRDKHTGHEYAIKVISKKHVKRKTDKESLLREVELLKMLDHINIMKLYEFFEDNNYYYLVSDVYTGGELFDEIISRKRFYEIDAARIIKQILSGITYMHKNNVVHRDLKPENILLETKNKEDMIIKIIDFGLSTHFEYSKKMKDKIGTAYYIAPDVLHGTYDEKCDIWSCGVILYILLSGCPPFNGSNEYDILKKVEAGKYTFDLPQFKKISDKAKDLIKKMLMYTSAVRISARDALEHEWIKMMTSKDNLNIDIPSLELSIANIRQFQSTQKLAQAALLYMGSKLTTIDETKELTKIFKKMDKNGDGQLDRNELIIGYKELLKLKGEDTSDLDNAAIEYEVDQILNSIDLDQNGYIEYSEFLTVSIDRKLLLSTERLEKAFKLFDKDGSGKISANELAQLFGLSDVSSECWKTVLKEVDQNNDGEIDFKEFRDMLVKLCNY

As usually defined, the inhibition is the change of the read-out against control, counted positive when it falls. Consider `COC(=O)/C=C/c1ccc(CC(C)NCC(O)c2cccc(Br)c2)cc1` (configuration not stated), for which the growth inhibition in assay [1] is 93% (active); in assay [4], 97% (active). The inhibition in assay [2] was 2%; in assay [3], 5%. Further, the outcome in assay [5], in assay [6], in assay [7] and in assay [8] was inactive.

Turning to `COc1ccccc1CNCC(O)c1cc(C(F)(F)F)ccc1C(F)(F)F` (configuration not stated), the growth inhibition in assay [1] is 95% (active); in assay [4] it was 101% (active). Moreover, the results for the inhibition in assay [2] and in assay [3] were 10% and 5%, respectively. In addition, the result in assay [5], in assay [6], in assay [7] and in assay [8] was inactive.

`CC[C@H]1CN2CC[C@H]1C[C@H]2[C@H](O)c1cc(-c2ccc(SC)cc2)nc2ccc(OC)cc12`: the growth inhibition in assay [1] is 99% (active); in assay [4] it was 98% (active). The figures for the inhibition in assay [2] and in assay [3] were 9% and -1%, respectively. Further, the result in assay [5], in assay [6], in assay [7] and in assay [8] was inactive.

For `CC(C)c1ccc(C=CC(=O)NC2CCC(CN3CCC(c4c[nH]c5ccccc45)CC3)CC2)cc1` (configuration not stated), the results for the growth inhibition in assay [1] and in assay [4] were 85% (active) and 101% (active), respectively. Besides, the inhibition in assay [2] is 50% (active); in assay [3], -3%. For the same molecule, the result in assay [5], in assay [6], in assay [7] and in assay [8] was inactive.

`c1ccc(C(OCCC2CCN(Cc3cccc4cccnc34)CC2)c2ccccc2)cc1`: the growth inhibition in assay [1] and in assay [4] was 99% (active) each time. The results for the inhibition in assay [2] and in assay [3] were 9% and 0%, respectively. Moreover, the outcome in assay [5], in assay [6], in assay [7] and in assay [8] was inactive.

As to `O=C(C=Cc1ccc(F)c(Br)c1)N1CCC(CN2CCC(c3c[nH]c4ccccc34)CC2)CC1`, the growth inhibition in assay [1] is 9%; in assay [4], 100% (active). Besides, the inhibition is 39% in assay [2] and -3% in assay [3]. Further, the result in assay [5], in assay [6], in assay [7] and in assay [8] was inactive.

Regarding `COc1ccc(CN(C2CC2)C(C)C(=O)c2[nH]c(C)c(C(C)=O)c2C)cc1` (configuration not stated), the growth inhibition in assay [1] was 64% (active); in assay [4], 98% (active). Also, the figures for the inhibition in assay [2] and in assay [3] were 40% and -3%, respectively. The result in assay [5], in assay [6], in assay [7] and in assay [8] was inactive.

On to `CNCCN(C)C(=O)Oc1c(Br)c(C)nc(C)c1-c1ccc(Oc2ccc(OC(F)(F)F)cc2)cc1`, for which the growth inhibition in assay [1] and in assay [4] was 98% (active) each time. In addition, the inhibition in assay [2] is 19%; in assay [3], 2%. Moreover, the result in assay [5], in assay [6], in assay [7] and in assay [8] was inactive.

`CC(C)CNCc1cccc(-c2ccc(CN(C(=O)NC3CCCCC3)C3CCN(Cc4ccccc4)CC3)cc2)c1`: the growth inhibition was 51% (active) in assay [1] and 97% (active) in assay [4]. Further, the inhibition in assay [2] is 27%; in assay [3] it was -2%. Further, the result in assay [5], in assay [6], in assay [7] and in assay [8] was inactive.

Turning to `CCOC(=O)c1ccc(CC(C)NCC(O)c2cccc(C(F)(F)F)c2)cc1` (configuration not stated), the values for the growth inhibition in assay [1] and in assay [4] were 98% (active) and 100% (active), respectively. Besides, the inhibition in assay [2] was 5%; in assay [3], -9%. For the same molecule, the result in assay [5], in assay [6], in assay [7] and in assay [8] was inactive.

As to `O=C(/C=C/c1ccc(F)c(C(F)(F)F)c1)N1CCC(CN2CCC(c3c[nH]c4ccccc34)CC2)CC1`, the growth inhibition in assay [1] was 1%; in assay [4], 98% (active). The values for the inhibition in assay [2] and in assay [3] were 23% and 2%, respectively. The outcome in assay [5], in assay [6], in assay [7] and in assay [8] was inactive.

For the molecule `CNC(=O)c1ccc2[nH]cc(C3CCN(CC4CCC(NC(=O)/C=C/c5ccc(Cl)c(Cl)c5)CC4)CC3)c2c1` (configuration not stated), the growth inhibition was 90% (active) in assay [1] and 100% (active) in assay [4]. Further, the inhibition in assay [2] is -1%; in assay [3] it was -7%. For the same molecule, the result in assay [5], in assay [6], in assay [7] and in assay [8] was inactive.

Regarding `CC[C@H]1CN2CC[C@@H]1C[C@H]2[C@H](O)c1cc(-c2ccccc2)nc2ccc(O)cc12`, the growth inhibition in assay [1] and in assay [4] was 99% (active) in each case. The inhibition in assay [2] was 14%; in assay [3], -2%. The outcome in assay [5], in assay [6], in assay [7] and in assay [8] was inactive.

Regarding `O=C(/C=C/c1ccc(Cl)c(Cl)c1)N1CCC(CN2[C@@H]3CC[C@H]2CC(c2c[nH]c4ccccc24)C3)CC1` (some centres not stated), the growth inhibition is 66% (active) in assay [1] and 100% (active) in assay [4]. Further, the results for the inhibition in assay [2] and in assay [3] were 84% (active) and -3%, respectively. For the same molecule, the outcome in assay [5], in assay [6], in assay [7] and in assay [8] was inactive.

Regarding `Cc1ccc(CC(C)NCC(O)c2cccc([N+](=O)[O-])c2)cc1` (configuration not stated), the values for the growth inhibition in assay [1] and in assay [4] were 85% (active) and 97% (active), respectively. Moreover, the inhibition in assay [2] is -6%; in assay [3], -2%. Besides, the outcome in assay [5], in assay [6], in assay [7] and in assay [8] was inactive.

On to `COc1ccc(CCNCc2ccc3nc(N)cc(C)c3c2)cc1`, for which the growth inhibition in assay [1] is 86% (active); in assay [4] it was 100% (active). Also, the inhibition in assay [2] was 23%; in assay [3] it was -5%. Besides, the result in assay [5], in assay [6], in assay [7] and in assay [8] was inactive.

As to `COCCNCc1cccc(-c2ccc(CN(C(=O)NC3CCCCC3)C3CCN(Cc4ccccc4)CC3)cc2)c1`, the growth inhibition in assay [1] was 31%; in assay [4], 101% (active). Moreover, the inhibition in assay [2] was 32%; in assay [3] it was 6%. The result in assay [5], in assay [6], in assay [7] and in assay [8] was inactive.

In the case of `CN(C)CCC(=O)c1ccccc1`, the growth inhibition is 5% in assay [1] and 100% (active) in assay [4]. The inhibition in assay [2] is 11%; in assay [3] it was -6%. In addition, the outcome in assay [5], in assay [6], in assay [7] and in assay [8] was inactive.

Turning to `O=C(/C=C/c1ccc2ccccc2c1)NC1CCC(CN2CCC(c3c[nH]c4ccccc34)CC2)CC1` (configuration not stated), the figures for the growth inhibition in assay [1] and in assay [4] were 88% (active) and 100% (active), respectively. Also, the inhibition is 28% in assay [2] and 4% in assay [3]. For the same molecule, the outcome in assay [5], in assay [6], in assay [7] and in assay [8] was inactive.
